ARNT-TACC3 inh: ARNT/TACC3 interaction disruption; AID 623870; AlphaScreen His-ARNT PAS-B/GST-TACC3 binding, luminescence; TACC3 fragment carries E629A point mutation; hit rate 0.66% among 390,000; inhibition, % at 9.99 µM;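 active means mean inhibition of replicates at least 50% and at least half of replicates each reaching 50%; inconclusive means half or more replicates reach 50% but mean below 50%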;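 further: 0% = complete ARNT plus TACC3 wells and 100% = ARNT alone without TACC3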
aDG glyco up: alpha-DG glycosylation activation; hit rate 0.22% among 360,000; activation, % at 10 µM; Pro5-aDG cells, alpha-DG glycosylation AlphaScreen (IIH6); 0% Pro5, 100% B10-LARGE cell signal;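 active means activation of at least 8% versus controls, or a plate z-score of at least 8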;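 further: Pro5 are CHO cells carrying HIG-tagged alpha-DG that lacks glycosylation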
N-glyco inh: N-linked glycosylation inhibition; D54 ERlucT glycosylation luciferase reporter, 24 h; percent of 100 nM tunicamycin response; reporter increase, % at 12.5 µM; hit rate 0.23% among 360,000; AID 588692;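 active means mean luciferase reporter signal, scaled so untreated is 0 and the glycosylation-blocking control 100, at or above a set limit in every replicate; inconclusive means mean reaches the limit but not every replicate does; inactive means mean below the limit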;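 further: luciferase carries N-glycosylation sites so blocking glycosylation raises the light; 0% = median of neutral control wells and 100% = median of 100 nM tunicamycin wells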
Cardio protect: myocardial damage modulation in H9c2 cells | H9c2 cardiomyocytes, H2O2 injury protection, ATPLite, 2 h | hit rate 0.63% among 360,000 | protection from H2O2 cell death, % at 20 µM | AID 588492;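 active means compounds giving at least 50% protection of heart cells from peroxide-induced death in the single-dose screen, raw or plate-pattern-corrected value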;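 further: 0% = DMSO wells with peroxide and 100% = DMSO wells without peroxide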
Vif inh: blocks HIV Vif function; inhibition, % at 7.49 µM; hit rate 0.35% among 340,000; AID 602346; HEK293T cells, Vif self-association by quenched fluorescence, imaging, 24 h; in the data active means inhibition above about 50%, passing the limit was not always enough; inconclusive means no clear call, values can overlap the other calls; inactive means below about 31%
* marks the source's active call; other numbers are inactive results; ? = inconclusive; . = not tested or not shown; ! = repeats disagree. Hits are enriched below; roughly 1.7% of the tested compounds scored in any of these assays.

SMILES	ARNT-TACC3 inh	aDG glyco up	N-glyco inh	Cardio protect	Vif inh
CCn1c(=O)c(C(=O)NC(C)c2ccccc2)c(O)c2ccccc21 (stereo not given)	24.1	-0.2	-1.9	55.0*	-6.7
O=C(Nc1cccc(Cl)c1)c1nc[nH]c1C(=O)NCCCNC(=O)c1[nH]cnc1C(=O)Nc1cccc(Cl)c1	.	-0.2	2.3	79.8*	10.2
COc1ccc(-c2c(C)[nH]n3c(=O)c(Cc4ccccc4)c(C)nc23)cc1OC	87.5*	-0.3	-1.2	-7.9	-7.1
Cc1noc(C)c1NC(=O)NCC[C@H]1CC[C@@H](NC(=O)c2ccccc2)[C@@H](CO)O1	-7.3	.	.	.	.
O=C(C[C@H]1CC[C@@H](NC(=O)Nc2ccccc2)[C@@H](CO)O1)NCc1ccccn1	-7.1	.	.	.	.
O=C(N[C@H]1CC[C@@H](CCn2cc(C3CC3)nn2)O[C@@H]1CO)c1cccnc1	-17.9	.	.	.	.
Cc1cc([N+](=O)[O-])nn1CC(=O)N/N=C/c1ccccc1O	67.6*	0.2	1.3	57.8*	-0.3
Clc1ccccc1-c1nn2c(-c3ccccn3)nnc2s1	41.0	-0.4	6.9	11.9	9.1
NS(=O)(=O)c1ccc(N=Nc2c[nH]c(=O)c(O)c2)cc1	51.9*	-0.1	-2.8	-2.0	-8.3
CN(C)CCNc1ccc(CO)c2sc3ccc(O)cc3c(=O)c12	32.1	-0.2	-7.3	14.2	2.7
O=C(Nc1ccc(CN2CCOCC2)cc1)c1ccc(-c2cccc([N+](=O)[O-])c2)o1	-32.8	-0.2	-2.8	61.5*	-8.7
Cc1onc(-c2ccccc2)c1C(=O)N/N=C(\N)COc1ccc(Cl)cc1	-8.3	-0.3	0.4	13.4	-1.7
COc1ccccc1-c1ccc([C@H]2[C@@H](C#N)N(C(=O)C3CCC3)[C@H]2CO)cc1	19.8	.	.	.	.
CCC(=O)Nc1nnc(SCC(=O)Nc2cccc(Cl)c2)s1	-7.3	0.2	1.2	-3.0	.
CCOc1cc(N2CCOCC2)c(OCC)cc1NC(=O)c1ccccc1C	0.9	-0.4	-0.7	13.2	-8.1
COc1ccc2[nH]c(=O)c(CN(c3ccccc3OC)S(=O)(=O)c3ccccc3)cc2c1	-6.0	0.0	1.3	67.6*	.
Cc1ccc2nc(/C(C#N)=C/c3ccccc3C(=O)O)[nH]c2c1	5.9	0.0	0.2	3.4	1.2
Oc1c(C(Nc2nc3ccccc3s2)c2ccco2)ccc2cccnc12 (stereo not given)	14.4	0.5	-13.8	43.0	-9.0
C[C@@H]1CN([C@H](C)CO)S(=O)(=O)c2ccc(-c3cccnc3)cc2O[C@@H]1CN(C)C(=O)CN(C)C	-4.0	.	.	.	.
C[C@@H](NC(=O)C[C@H]1C=C[C@@H](NC(=O)Cc2ccccn2)[C@H](CO)O1)c1ccccc1	-1.4	.	.	.	.
C=CC[C@@H](CC(=O)N[C@H](CO)Cc1ccccc1)C(=O)N[C@H](C)COC(=O)[C@@H](CC=C)CC(=O)OC(C)(C)C	-5.5	0.7	-0.7	5.4	-1.3
CCN=C1SC(C(=O)Nc2cccc(Cl)c2)CC(=O)N1CC (stereo not given)	-14.3	-0.3	0.0	1.6	-3.1
Cc1ccc(NC(=O)c2nc[nH]c2C(=O)NCCCCCNC(=O)OC(C)(C)C)cc1	4.3	1.1	3.2	55.2*	-11.3
COc1cc(-c2cc(C(=O)OCC(=O)NC3CC3)c3ccccc3n2)cc(OC)c1OC	-2.6	-0.1	2.5	63.9*	5.6
O=C(O)/C=C/c1ccc([N+](=O)[O-])o1	-4.1	-0.1	-2.7	-6.2	1.6
SMILES	ARNT-TACC3 inh	aDG glyco up	N-glyco inh	Cardio protect	Vif inh
O=C(c1ccc(Br)o1)N1CCN(c2ccc3nnc(-c4ccccc4)n3n2)CC1	-6.1	-0.1	-6.2	80.6*	-4.7
C[C@@H]1CN([C@H](C)CO)C(=O)c2cc(NC(=O)CCCN(C)C)ccc2O[C@@H]1CN(C)C(=O)Nc1ccc2c(c1)OCO2	8.9	.	.	.	.
COc1ccc(NCc2cc3ccccc3[nH]c2=O)cc1	.	-0.3	4.0	62.4*	.
NC(=O)c1ccccc1OCC(=O)NC12CC3CC(CC(C3)C1)C2	1.9	-0.1	1.1	56.1*	9.3
COCCN(C(=O)Cc1cccs1)C(C(=O)NCc1ccc(OC)cc1)c1ccc(C)cc1 (stereo not given)	-33.4	-0.1	-1.5	11.2	111.6*
O=C1c2ccccc2C(=O)N1CCCCSc1nc2ccccc2c(=O)n1CCCN1CCOCC1	.	-0.3	-4.6	58.6*	6.9
C[C@H](CO)N1C[C@H](C)[C@H](CN(C)Cc2ccncc2)Oc2ccc(NC(=O)Cn3cnnn3)cc2CC1=O	-6.2	.	.	.	.
O=C(COc1cccc(Cl)c1)Nc1ccc2c(c1)CCC2	-1.3	-0.2	2.8	-4.8	104.6*
CN(C)C(=O)C[C@@H]1CC[C@@H](NC(=O)NC2CCCC2)[C@H](CO)O1	10.4	.	.	.	.
C=CCC[C@H](Cc1ccc(F)cc1)C(=O)OC[C@@H](Cc1c[nH]c2ccccc12)NC(=O)[C@@H](CC=C)CC(=O)NCCO	6.1	-0.4	-0.7	67.8*	1.2
C[C@@H]1CN([C@@H](C)CO)C(=O)c2cc(/C=C/c3ccccc3)cnc2O[C@@H]1CN(C)C(=O)Nc1ccc(C(F)(F)F)cc1	18.8	.	.	.	.
C[C@@H]1CN([C@H](C)CO)C(=O)c2cccc(NC(=O)c3ccncc3)c2O[C@H]1CN(C)Cc1ccc(Cl)c(Cl)c1	4.3	.	.	.	.
COc1ccc(NC(=O)c2cc3c(=O)n(C)c4ccccc4c3n2C)cc1OC	-4.0	-0.4	?	50.0*	17.8
COc1ccc(C=CC(=O)c2ccc([N+](=O)[O-])cc2)cc1	-7.1	0.2	-2.9	3.3	7.3
C/C(=N\NC(=O)c1ccccc1OCc1ccc(F)cc1)c1ccccn1	21.5	-0.4	12.7	53.0*	-4.7
COc1ccc(N2C(=O)CC(Nc3ccc(C)cc3)C2=O)cc1 (stereo not given)	17.4	-0.3	2.4	8.1	-3.8
O=C(CCc1nc2ccccc2c(=O)[nH]1)Nc1ccc(F)cc1	-4.0	-0.1	-3.7	62.1*	-1.3
COc1ccc(NC(=O)Cn2ncc(Cl)c(Cl)c2=O)cc1S(=O)(=O)N1CCOCC1	6.7	0.4	13.3	0.1	59.0*
Cc1ccc(S(=O)(=O)Nc2cccc3c2O[C@@H](CN(C)Cc2ccc(Oc4ccccc4)cc2)[C@H](C)CN([C@H](C)CO)C3=O)cc1	0.4	.	.	.	.
S=C(Nc1ccc2nc(-c3ccccn3)c(-c3ccccn3)nc2c1)N1CCCCC1	70.2*	-0.2	4.1	11.1	-0.2
CCc1ccc(OC2(C)CCN(Cc3ccccc3OC(F)F)C2)cc1 (stereo not given)	.	-0.2	-0.3	-13.4	73.3*
COc1ccc2c(c1)[C@H]1[C@H](CO2)[C@H](c2ccccc2)[C@]2(C)C(=O)Nc3cc(OC)c(OC)cc3C(=O)N12	3.2	-0.1	59.2*	-0.9	-9.9
C[C@@H]1CN([C@@H](C)CO)C(=O)CCCn2cc(nn2)CO[C@H]1CN(C)C(=O)c1ccccc1	2.2	.	.	.	.
Cc1ccc(Cn2c(CCNc3nc(-c4ccc(Cl)c([N+](=O)[O-])c4)cs3)nc3cc(C(=O)NCCCO)ccc32)cc1	-9.8	-0.1	-0.4	69.7*	.
COc1ccc(/C=N/NC(=O)c2cc(OC)c(OC)c(OC)c2)cc1CN1CCc2cc(OC)c(OC)cc2C1C (stereo not given)	-15.4	-0.2	16.2	66.1*	-1.6
